12-hLO inh = inhibitors of human 12-lipoxygenase (ALOX12). P18054. purified 12-hLO, xylenol orange hydroperoxide absorbance. Potency, µM (top dose mostly 57.1 µM), for inactives: at the top dose activity change, negative = inhibition, actives largely listed as inhibitors. actives 0.12% (n = 150,000); active = well fitted inhibition curve with a large enough effect; inconclusive = small, poorly fitted or top-dose-only effect; note: potency is the fitted concentration of half-maximal effect; nearly all actives have a fitted effect of over 55% in size
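Purified human 12hLO (150 nM final) was preincubated with compounds for 15 min at room temperature in 25 mM Hepes pH 7.0, 0.01% Triton X-100, then reacted with 40 uM arachidonic acid for 30 min. Hydroperoxide was detected with ferrous iron/xylenol orange.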
LMNA splice mod = LMNA splicing modulation; HeLa LMNA splicing GFP/RFP minigene ratio, 48 h; Potency, µM (doses to about 46.1 µM), for inactives: at the highest dose ratio change, negative = inhibition, most hits filed as inhibitors; actives 0.01% (n = 200,000); active = well fitted inhibition curve with a large enough effect in the signal ratio, with a control signal flat, not every such curve was filed as active; inconclusive = small, poorly fitted or top-dose-only effect, or effect the other way, or a change in a side signal; the % refers to the signal ratio; note: potency is the fitted concentration of half-maximal effect
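S3 HeLa cells stably expressing lamin A-EGFP splicing minigene plus DsRed2, 600 cells/well, 48 h compound exposure at 37C. Laser-scanning cytometry; analysed as GFP (500-530 nm)/RFP (575-640 nm) total intensity ratio; 0.5% DMSO vehicle.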
ALDH1A1 block = ALDH1A1 (human) enzyme inhibition. actives 7.3% (n = 220,000). P00352. Purified ALDH1A1, NADH fluorescence, propionaldehyde substrate. Potency, µM (top dose mostly 75.3 µM), for inactives: at the highest dose activity, negative = inhibition, most hits filed as inhibitors;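 note: potency is the fitted concentration of half-maximal effect; plate controls were no enzyme wells and a reference inhibitor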
Target sequence (P00352 whole entry, looked up): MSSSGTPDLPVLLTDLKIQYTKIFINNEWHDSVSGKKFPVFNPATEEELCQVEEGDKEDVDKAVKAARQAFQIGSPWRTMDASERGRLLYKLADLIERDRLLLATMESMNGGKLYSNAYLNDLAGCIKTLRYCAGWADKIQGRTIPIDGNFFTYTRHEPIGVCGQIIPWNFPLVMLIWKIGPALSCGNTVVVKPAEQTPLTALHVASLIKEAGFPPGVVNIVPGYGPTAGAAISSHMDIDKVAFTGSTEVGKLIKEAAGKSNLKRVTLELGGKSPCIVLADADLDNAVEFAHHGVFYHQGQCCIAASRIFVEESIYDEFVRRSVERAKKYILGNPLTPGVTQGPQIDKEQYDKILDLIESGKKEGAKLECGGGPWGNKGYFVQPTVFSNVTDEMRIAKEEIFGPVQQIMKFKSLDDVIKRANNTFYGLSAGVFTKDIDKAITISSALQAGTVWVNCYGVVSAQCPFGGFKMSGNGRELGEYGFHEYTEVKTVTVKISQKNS
HPGD block = inhibitors of human 15-hydroxyprostaglandin dehydrogenase (HPGD); P15428; purified HPGD, NADH fluorescence kinetic, PGE2 substrate; Potency, µM, inactives show at the top dose activity change, negative = inhibition, hits mostly inhibitors; actives 4.3% (n = 150,000); AID 894; note: potency is the fitted concentration of half-maximal effect
Target sequence (P15428 whole entry, looked up): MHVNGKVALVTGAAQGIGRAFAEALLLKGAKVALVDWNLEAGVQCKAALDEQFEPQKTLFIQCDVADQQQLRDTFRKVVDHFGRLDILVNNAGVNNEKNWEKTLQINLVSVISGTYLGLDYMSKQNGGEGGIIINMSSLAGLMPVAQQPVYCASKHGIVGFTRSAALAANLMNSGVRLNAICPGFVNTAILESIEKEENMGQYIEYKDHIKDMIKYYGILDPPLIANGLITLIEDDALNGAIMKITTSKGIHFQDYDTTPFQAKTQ
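NADH formation kinetics: reaction with 30 uM PGE2 and 1 mM NAD+ (final), 20 nM enzyme, Tris-HCl pH 8 with Tween 20, after 15 min compound preincubation at room temperature. Fluorescence change, last versus first of five reads.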
PNC inhibitor = blocks assembly of the perinucleolar compartment; PC3M PTB-GFP, PNC prevalence imaging, 16 h; hits give low values; activity change (PNC), negative = inhibition, % at 10 µM; actives 3.1% (n = 140,000);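 active = readout at or below -70, meaning at least 70% loss of cells showing the perinucleolar compartment, a nuclear body marking cancer cells; inconclusive = readout between -30 and a set limit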;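 note: plate controls were DMSO wells for no effect and camptothecin positive control wells for full effect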
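PC3M cells stably expressing PTB-GFP, 750–1000 cells/well, treated 16 h at 37 °C with compound (23 nl of library stock), in duplicate. After paraformaldehyde fixation and Hoechst stain, imaged at 20x; PNC prevalence scored by image analysis.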
* = called active by the depositor; ? = inconclusive; . = no result given; [ ] = another dose, or the depositor's remark. Shown are actives, neighbours in structure and some others; about 10% of the full set was active somewhere. Unless noted, calls come from the whole dose curve; as a rule, active = well fitted inhibition curve with a large enough effect (not every such curve was filed as active); inconclusive = small, poorly fitted or top-dose-only effect, or another doubt; inactive = no such curve, though single readings can be large or run the other way. Unless noted, % is set by controls: 0 for no effect and ±100 for the full control effect.

SMILES | 12-hLO inh | LMNA splice mod | ALDH1A1 block | HPGD block | PNC inhibitor
Cc1nn(C)c(C)c1C1Nc2ccccc2C(=O)N1O (centres undefined) | -9.2% | -6.9% | ? | -2.8% | -2.4
Cc1cccc(OCC(=O)Nc2ccc(OCc3cc(=O)n4cc(C)ccc4n3)cc2)c1 | . | 7.4%[46 µM] | . | . | .
CN1CCN(CC(=O)Nc2ccc(Oc3ccccc3)cc2)CC1 | 3.8% | ? | -8.1% | -15.7% | 13.0
Cc1cc(-n2c(C)nc3ccccc3c2=O)ccc1NC(=O)c1cccc([N+](=O)[O-])c1 | . | 1.7%[46 µM] | . | . | .
O=C(/C(=C/O)N=Nc1ccccc1)c1ccncc1 | -14.1% | ? | 1.26µM* | -22.9% | 3.8
COc1cc(NC(=O)CSc2nnnn2Cc2ccccc2)cc(OC)c1 | . | . | -4.7% | . | .
COc1ccc(CN(C(=O)CO/N=C/c2ccccc2)c2ccccc2C(=O)O)cc1 | 5.0% | -5.3% | 3.1% | -7.0% | 14.7
CNc1ncnc2c1ncn2[C@@H]1O[C@@H](CO)[C@H](O)[C@@H]1O | -1.7% | . | . | . | .
CCCn1c(-c2ccc(F)cc2)nc2c(NCC3CCN(C)CC3)nc(C)nc21 | 8.9% | . | ? | ? | .
CCOc1ccc(C2NC(=O)c3ccccc3O2)cc1 (centres undefined) | -2.7% | 3.3% | 22.4µM* | -14.2% | 7.2
O=c1cnc2cnc(Nc3ccccc3)nc2n1C[C@H]1CCCO1 | 0.6% | . | -2.0% | -10.4% | .
Cc1cc2cc(CN(Cc3ccc4c(c3)OCO4)C(=O)c3cnccn3)c3nnnn3c2cc1C | -2.8% | 6.2% | 14.1µM* | -18.4% | 0.0
N#CCCn1c(=O)c(CCc2ccccc2)nc2cnc(Oc3cccc(Cl)c3)nc21 | -6.4% | . | 10µM* | 0.2% | .
COc1cccc(C2C(C(=O)Nc3ccccc3)=C(C)Nc3nnnn32)c1OC (centres undefined) | . | -24.3%[46 µM] | . | . | .
Cc1ccc(-c2nnc(SCC(=O)N3CCCc4ccccc43)n2N)cc1 | -7.2% | 3.9% | 12.6µM* | -5.9% | ?
CCN1C(=O)c2ccc(C(=O)Nc3ncc(C)s3)cc2C1=O | . | -4.1%[46 µM] | 2.24µM* | . | .
C=C1C(=O)O[C@@H]2[C@@H]1CC/C(C)=C\CC[C@@]1(C)O[C@H]21 | -1.4%[25.6 µM] | ? | 10µM* | -1.3% | .
CCc1ccc(NC(=O)c2ccc(F)c(S(=O)(=O)N3CCN(c4ccc(OC)cc4)CC3)c2)cc1 | . | 1.6%[46 µM] | . | . | .
O=C(CSc1nc2ccccc2[nH]1)N1CCN(C(=O)c2ccco2)CC1 | -1.5% | 5.9% | ? | -4.6% | 10.7
Cc1cccnc1CCNC(=O)CC1C(=O)NCCN1CC1CCCCC1 (centres undefined) | . | 0.5%[46 µM] | -1.7% | . | .
O=C(CN1CCN(C(=O)c2ccco2)CC1)N1CCc2[nH]c3ccccc3c2C1 | . | . | 10µM* | . | .
CCN(CC)CCNC(=O)c1ccc2nc(CCc3ccccc3)oc2c1 | . | 2.5%[46 µM] | . | . | .
CCC(C)c1ccc(NC(=S)Nc2ccc(OC)c(OC)c2)cc1 (centres undefined) | ? | ? | 28.2µM* | 1.0% | 58.9
NC(=O)c1cc(C(=O)c2ccccc2Cl)c[nH]1 | . | . | 8.91µM* | . | .
CCOC(=O)/C(=C\c1cccnc1)C(=O)c1cc(C(C)=O)c(Nc2ccccc2)s1 | -13.9% | ? | ? | 20µM* | -111.4*
SMILES | 12-hLO inh | LMNA splice mod | ALDH1A1 block | HPGD block | PNC inhibitor
O=[N+]([O-])c1c(NCCCO)cc(Sc2ccc(Cl)cc2)c2nonc12 | 3.8% | -12.5% | 4.47µM* | -29.2% | ?
Brc1ccccc1-c1nnc(-c2cccnc2)o1 | -2.2% | -2.7% | -4.2% | -11.5% | -81.2*
Cn1c[n+](C)cc1-c1ccc(/C(N)=N/O)cc1 | -3.3% | ? | ? | -12.5% | -80.3*
O=C(c1ccncc1)N1CCC2(CC1)CN(c1ccccn1)C2 | -0.5% | . | ? | ? | .
CCCC(=O)Nc1sc(Cc2ccccc2)c(C)c1C(N)=O | . | . | 1.78µM* | . | .
COc1cc(/C=C2/SC(N)=NC2=O)ccc1Oc1ccc([N+](=O)[O-])cc1[N+](=O)[O-] | -2.6% | -9.2% | -0.7% | -10.9% | 10.8
CSc1ncccc1C(=O)OCC(=O)c1cc2ccccc2o1 | -7.9% | -3.3% | -10.8% | -11.8% | 9.0
Cc1cc(C(=O)COC(=O)c2ccc3c(c2)OCO3)c(C)n1CC1CCCO1 (centres undefined) | . | 8.6%[46 µM] | 7.5% | . | .
CCC(C)[C@H](NC(=O)Nc1cccc(OC)c1)C(=O)OC (some centres undefined) | -0.6% | 0.8% | 0.1% | -12.2% | 33.0
CCOc1cc(/C=C2/C(=N)N3OC(C)=CC3=NC2=O)ccc1OC(=O)c1ccco1 | . | -0.1%[46 µM] | 10µM* | . | .
CC1(C)NC(=O)N(CC(O)CN2CCCCC2)C1=O (centres undefined) | -1.0% | 13.9% | -2.4% | 1.8% | -93.8*
COc1cc(OC)cc(-c2sc3ccccc3c(=O)c2I)c1 | -1.5%[0.00818 µM] | . | -15.0% | ? | .
CCN(C(=O)C(C)Cl)c1ccccc1 (centres undefined) | . | 28.1%[46 µM] | 4.3% | . | .
CCN(CC)CC(=O)NN=C(c1ccccc1)c1ccccc1 | -3.6% | 7.2% | ? | -5.0% | ?
CCCc1noc2c1C(c1cc(Br)ccc1F)C(C#N)=C(N)N2 (centres undefined) | . | -4.5%[46 µM] | 11.2µM* | . | .
O=C(Oc1nsnc1N1CCOCC1)c1ccccc1 | -5.5% | 5.7% | 28.2µM* | -26.7% | ?
COc1ccccc1N1CCN(C(c2ccc(N(C)C)cc2)c2nnnn2CCc2ccccc2)CC1 (centres undefined) | -2.5% | -1.8% | 22.4µM* | -22.3% | 5.8
CCc1cccc(C)c1NC(=O)Cn1ccn(-c2ccc(F)cc2)c(=O)c1=O | . | 9.8%[46 µM] | . | . | .
COc1ccccc1Nc1nnc(SCC(=O)N2CC(=O)Nc3ccccc32)s1 | 2.3% | -9.7% | -2.8% | . | -4.4
C=CCSc1nn2c(=O)c3ccccc3nc2s1 | -1.2% | -5.6% | 3.9% | -6.7% | 4.3
Cc1cccnc1Nc1ncnc(N)c1[N+](=O)[O-] | . | 24.5%[46 µM] | 14.3% | . | .
O=C(Cn1nc(-c2ccccc2Cl)ccc1=O)Nc1ccc(Br)cc1 | . | 10.1%[46 µM] | 7.94µM* | . | .
CC(=O)c1nccs1 | 1.0% | . | ? | -8.7% | .
Cc1ccc(S(=O)(=O)N2CCN(C(=O)CN3CCc4ccccc4C3)CC2)cc1 | -15.1% | -4.8% | 14.1µM* | -6.3% | 37.8
COc1ccc2c(c1)O[C@H](c1ccc3c(c1)OCO3)[C@@H](OC(=O)NCCc1ccc(OC)c(OC)c1)C2=O | . | . | 3.6% | -11.2% | .
SMILES | 12-hLO inh | LMNA splice mod | ALDH1A1 block | HPGD block | PNC inhibitor
COc1cccc2c(SCC(=O)N/N=C/c3ccc(O)cc3O)cc(C)nc12 | . | . | 28.2µM* | . | .
COc1ccc(S(=O)(=O)N(CC(=O)Nc2ccc(S(=O)(=O)N3CCOCC3)cc2)c2ccccc2)cc1 | -1.0% | ? | ? | 3.55µM* | 2.6
Cn1c(=O)c2c(nc(N3CCCCCC3)n2CC(=O)c2ccccc2)n(C)c1=O | 2.0% | 5.1% | 4.47µM* | -11.9% | 54.7
O=C(NN=C(Cc1ccccc1)Cc1ccccc1)C1CC1 | . | ? | 3.7% | . | .
CC1CCCC(C)N1C(=O)CSc1nnc(CSc2ncccn2)n1C (centres undefined) | -2.5% | 0.6% | ? | -12.3% | -100.0*
O=C(CN1CCN(c2ccc(F)cc2)CC1)c1ccc2c(c1)OCO2 | -18.7% | -0.5% | 8.91µM* | -1.9% | ?
COCCN(C(=O)C(F)(F)F)C(C(=O)NC1CCCCC1)c1ccco1 (centres undefined) | 0.7% | 6.9% | 4.74µM* | -11.4% | ?
